In PubChem BioAssay:

Assays:
[1] = system: Botulinum neurotoxin type F light chain protease (Clostridium botulinum); assay: Botulinum neurotoxin type F light chain protease inhibition, multiplex microsphere flow cytometry, validation set (AID 588459); details: multiplex microsphere protease substrate cleavage assay, at 10 µM, active compounds read high
[2] = molecular target: Botulinum neurotoxin type A (Clostridium botulinum) (UniProt P0DPI0); assay: BoNT/A light chain protease inhibitors, biochemical, multiplex microsphere flow cytometry, validation set (AID 588460); details: at 10 µM, active compounds read high
Chain of Botulinum neurotoxin type A (Clostridium botulinum) (P0DPI0 whole entry, looked up): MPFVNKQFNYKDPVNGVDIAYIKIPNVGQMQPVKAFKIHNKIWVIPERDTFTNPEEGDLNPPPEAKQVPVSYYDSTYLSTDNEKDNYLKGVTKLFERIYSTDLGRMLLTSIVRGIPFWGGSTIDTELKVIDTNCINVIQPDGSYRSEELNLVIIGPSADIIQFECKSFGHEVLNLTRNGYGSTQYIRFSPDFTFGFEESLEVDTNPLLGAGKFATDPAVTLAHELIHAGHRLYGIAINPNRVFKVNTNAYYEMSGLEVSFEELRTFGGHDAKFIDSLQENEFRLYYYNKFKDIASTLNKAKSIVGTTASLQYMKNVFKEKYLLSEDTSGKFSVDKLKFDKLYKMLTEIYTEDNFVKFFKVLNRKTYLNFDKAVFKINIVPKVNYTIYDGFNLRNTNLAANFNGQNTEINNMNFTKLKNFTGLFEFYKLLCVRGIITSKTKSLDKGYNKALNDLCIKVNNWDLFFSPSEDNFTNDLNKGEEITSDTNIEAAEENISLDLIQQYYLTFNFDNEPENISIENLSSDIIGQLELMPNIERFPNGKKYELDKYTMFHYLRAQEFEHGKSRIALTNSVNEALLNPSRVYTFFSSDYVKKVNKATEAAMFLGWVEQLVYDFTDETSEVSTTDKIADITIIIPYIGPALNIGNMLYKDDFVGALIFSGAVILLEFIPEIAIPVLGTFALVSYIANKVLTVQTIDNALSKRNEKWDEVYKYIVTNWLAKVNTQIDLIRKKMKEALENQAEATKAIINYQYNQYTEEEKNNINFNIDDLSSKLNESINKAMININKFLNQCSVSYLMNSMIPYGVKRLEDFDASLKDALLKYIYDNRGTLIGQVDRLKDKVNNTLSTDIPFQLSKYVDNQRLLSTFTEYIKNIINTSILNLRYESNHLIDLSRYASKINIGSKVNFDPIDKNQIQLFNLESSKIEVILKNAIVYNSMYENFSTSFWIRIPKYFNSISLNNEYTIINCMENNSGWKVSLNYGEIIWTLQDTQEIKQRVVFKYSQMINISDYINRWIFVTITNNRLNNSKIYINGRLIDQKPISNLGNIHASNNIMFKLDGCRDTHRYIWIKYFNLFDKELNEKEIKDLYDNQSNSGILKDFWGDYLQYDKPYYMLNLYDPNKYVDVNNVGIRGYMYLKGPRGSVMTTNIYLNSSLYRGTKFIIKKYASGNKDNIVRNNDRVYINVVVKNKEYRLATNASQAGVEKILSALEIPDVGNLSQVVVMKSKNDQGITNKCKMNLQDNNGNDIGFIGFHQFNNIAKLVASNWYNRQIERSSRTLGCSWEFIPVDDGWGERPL

[3] = molecular target: Lethal factor (Bacillus anthracis) (UniProt P15917); assay: Lethal factor protease inhibitors, Bacillus anthracis, multiplex microsphere cleavage assay, validation set (AID 588461); details: flow cytometry, at 10 µM, active compounds read high
Chain of Lethal factor (Bacillus anthracis) (P15917 whole entry, looked up): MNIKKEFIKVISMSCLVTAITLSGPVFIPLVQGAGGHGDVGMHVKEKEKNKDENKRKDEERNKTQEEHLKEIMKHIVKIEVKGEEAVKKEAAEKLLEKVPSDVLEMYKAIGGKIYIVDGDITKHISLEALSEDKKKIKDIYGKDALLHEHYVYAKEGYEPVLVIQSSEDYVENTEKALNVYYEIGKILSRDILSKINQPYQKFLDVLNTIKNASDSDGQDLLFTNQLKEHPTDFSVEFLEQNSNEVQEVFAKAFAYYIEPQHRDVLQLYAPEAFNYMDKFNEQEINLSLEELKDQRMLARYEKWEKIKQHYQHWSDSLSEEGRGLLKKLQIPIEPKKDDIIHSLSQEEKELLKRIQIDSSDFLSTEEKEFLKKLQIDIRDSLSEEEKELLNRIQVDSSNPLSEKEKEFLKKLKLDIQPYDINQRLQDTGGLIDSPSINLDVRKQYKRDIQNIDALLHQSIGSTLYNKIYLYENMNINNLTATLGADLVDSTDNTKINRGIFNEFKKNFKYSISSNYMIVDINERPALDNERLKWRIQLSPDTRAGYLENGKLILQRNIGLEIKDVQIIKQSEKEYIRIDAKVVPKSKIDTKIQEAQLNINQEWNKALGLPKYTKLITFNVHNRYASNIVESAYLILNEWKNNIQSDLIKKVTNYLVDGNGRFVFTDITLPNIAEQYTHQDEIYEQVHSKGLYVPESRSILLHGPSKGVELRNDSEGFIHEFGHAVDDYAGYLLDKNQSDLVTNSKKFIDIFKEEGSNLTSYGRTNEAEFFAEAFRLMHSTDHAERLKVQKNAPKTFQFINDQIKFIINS

Measured: inhibition

O=Cc1ccc(N2CCCCC2)cc1
inactive: [1] -0.8% | [2] -0.3% | [3] -1.6%

CCSC(=O)CCCCCCCCCCCO
inactive: [1] 2.8% | [2] 1.5% | [3] 14.5%

COc1c(O)ccc2c1CN1CCc3cc4c(cc3C1C2)OCO4 (centres undefined)
inactive: [1] -8.1% | [2] -2.1% | [3] -16.1%

CC(=O)c1c(C)[nH]c(C(=O)OCc2ccccc2)c1C
inactive: [1] 2.9% | [2] 0.8% | [3] -6.6%

NC(=O)N1c2ccccc2C=Cc2ccccc21
inactive: [1] 1.3% | [2] -0.2% | [3] 8.1%

COc1ccccc1C(CC(=O)Nc1ccccc1C)c1ccc(OC(C)C)cc1 (centres undefined)
inactive: [1] -0.1% | [2] -0.8% | [3] -7.4%

Clc1ccc2c(c1)CCc1cccnc1C2=C1CCNCC1
inactive: [1] -4.1% | [2] -0.7% | [3] 5.5%

CC(NC(=O)c1ccc(N2CCNCC2)c([N+](=O)[O-])c1)C12CC3CC(CC(C3)C1)C2 (centres undefined)
inactive: [1] 0.1% | [2] -0.6% | [3] -5.2%

CC(C)NC[C@@H](O)c1ccc(O)c(O)c1
inactive: [1] -3.7% | [2] -0.5% | [3] -6.8%

COC(=O)C1=CN(Cc2cccs2)C=C(C(=O)OC)C1c1cccc(Cl)c1
inactive: [1] -4.5% | [2] -0.4% | [3] -4%

COc1ccc(OC)c(S(=O)(=O)N2CCCc3ccccc32)c1
inactive: [1] -4.6% | [2] -0.4% | [3] -0.9%

C[N+]12CCCCC1C(COC(=O)c1ccc3c(c1)OCO3)CCC2 (centres undefined)
inactive: [1] 2.1% | [2] 0.2% | [3] -0.7%

C[C@H](NC(=O)OC(C)(C)C)C(=O)NCC1CCC(C(=O)O)CC1 (some centres undefined)
inactive: [1] 2.7% | [2] -2.2% | [3] -1.1%

CC(C)C12CN3CC(C(C)C)(CN(C1)C31C(=O)Nc3ccccc31)C2=O (centres undefined)
inactive: [1] 0.1% | [2] 0.7% | [3] 9%

CCOC(=O)c1cc2c(nc1N)CC(C)(CC)OC2 (centres undefined)
inactive: [1] 3.5% | [2] 1% | [3] -2.4%

COc1ccc(C2CC(c3ccc([N+](=O)[O-])cc3)=NN2C(=O)c2ccccc2)cc1OC (centres undefined)
inactive: [1] 10.2% | [2] 7.9% | [3] 2.3%

O=Cc1ccc(O)c(O)c1
inactive: [1] -2% | [2] -1.1% | [3] -1%

NS(=O)(=O)c1ccc(CNC(=O)c2cc(-c3ccccc3)nc3ccccc23)cc1
inactive: [1] 0.5% | [2] 0.4% | [3] -4.8%

CCC(CO)NCCNC(CC)CO (centres undefined)
inactive: [1] 0.2% | [2] 1.5% | [3] -0.2%

CSc1cccc(NC(=O)/C=C/c2ccccc2)c1
inactive: [1] -0.9% | [2] -2.3% | [3] -8.2%

Cc1ncc(CN2CCC(CO)(CCc3ccccc3)CC2)s1
inactive: [1] 1.3% | [2] 0.2% | [3] -3%

COc1ccc(NC(=O)C2OC3OC(C)(C)OC3C3OC(C)(C)OC23)cc1 (centres undefined)
inactive: [1] -1.2% | [2] 1.3% | [3] -5.4%

CCCCC[C@H](O)/C=C/[C@@H]1[C@@H](C/C=C\CCCC(=O)O)[C@@H](O)C[C@H]1O
inactive: [1] -2.4% | [2] -1.9% | [3] -1.1%

O=C1CN(O)C=C2N=c3ccccc3=C2N1c1ccc([N+](=O)[O-])cc1
inactive: [1] -2.6% | [2] -2.1% | [3] -4.4%

Cc1ccc2c(c1)c(=O)c1c3n2CCN(C(=O)CCl)C3CC1 (centres undefined)
inactive: [1] -11.4% | [2] -1.3% | [3] -32.4%

O=C(/C=C/c1ccc2c(c1)OCO2)c1ccccn1
inactive: [1] -2.7% | [2] -0.2% | [3] -2.8%

O=C(CC(NC(=O)OCc1ccccc1)C(=O)O)OCc1ccccc1 (centres undefined)
inactive: [1] -3.2% | [2] -2.1% | [3] 2.5%

COc1cc2c(cc1O)CC[C@@H]1[C@@H]2CC[C@]2(C)[C@@H](O)CC[C@@H]12
inactive: [1] -2.1% | [2] -2.2% | [3] -2.9%

Cc1ccc2c(c1)c(C)cc(=O)n2CCC(=O)O
inactive: [1] 0.8% | [2] -0.2% | [3] 1.1%

CC1CNCCN1S(=O)(=O)c1cccc2cnccc12 (centres undefined)
inactive: [1] 2.5% | [2] -0.1% | [3] 1.6%

CCn1nc(C(=O)O)c(=O)c2cc3c(cc21)OCO3
inactive: [1] 5.7% | [2] 0.6% | [3] 0.2%

CCCCC(=O)O[C@]1(C(=O)CO)CC[C@H]2[C@@H]3CCC4=CC(=O)CC[C@]4(C)[C@H]3[C@@H](O)C[C@@]21C
inactive: [1] -3.5% | [2] -0.5% | [3] -2.1%

c1ccc(Cn2ncc3c(Nc4ccccc4)ncnc32)cc1
inactive: [1] 1.6% | [2] -1.4% | [3] -0.5%

O=c1[nH]c(=O)n([C@H]2C[C@H](O)[C@@H](CO)O2)cc1F
inactive: [1] 1.7% | [2] 1.3% | [3] 1.1%

Cc1ccc2c(c1C)NC(C(=O)O)C1CC=CC21 (centres undefined)
inactive: [1] -5.3% | [2] -1.9% | [3] -13.2%

CC12CCC(C(=O)NCc3ccc4c(c3)OCO4)(CC1=O)C2(C)C (centres undefined)
inactive: [1] 1.9% | [2] 1.2% | [3] 4.8%

CC1/C(=C\c2ccc(Cl)cc2)C(=O)C2CC1C2(C)C (centres undefined)
inactive: [1] 5.2% | [2] 0.2% | [3] -9.7%

CC12CC(c3ccccc3O1)C(C(=O)N1CCOCC1)C(=O)N2 (centres undefined)
inactive: [1] 2.8% | [2] 0% | [3] -4.8%

Oc1ccc(Cl)cc1Cc1cc(Cl)ccc1O
inactive: [1] 10% | [2] 4.5% | [3] 7.7%

CC(C)=CCCC1=CCC2C(=O)NNC(=O)C2C1 (centres undefined)
inactive: [1] -1.6% | [2] -1% | [3] 3%

CC(C)CCn1c(N2CCc3ccccc3C2)nc2c1c(=O)[nH]c(=O)n2C
inactive: [1] -1.6% | [2] 0.3% | [3] 4%

CC1(C)Cc2nc3sc4c(=O)n(CC(N)=O)cnc4c3cc2CO1
inactive: [1] -0.6% | [2] 1.1% | [3] -3.8%

Cc1cc(=O)oc2cc(OC(C)C(=O)NCC3CCCO3)ccc12 (centres undefined)
inactive: [1] 3% | [2] 0.9% | [3] -4.8%

NC12CC3CC(C1)CC(O)(C3)C2
inactive: [1] 4.4% | [2] -0.4% | [3] -0.7%

COc1ccc2[nH]c3c(c2c1)CCn1c-3nc2ccccc2c1=O
inactive: [1] 7% | [2] 2.2% | [3] 4.4%

Nc1ccc(N)c(C(=O)O)c1
inactive: [1] -6.1% | [2] -14% | [3] -7.2%

Cc1ccc(Cl)c(Nc2ccccc2C(=O)O)c1Cl
inactive: [1] -4.5% | [2] 0.2% | [3] 0.3%

COc1ccc(C(=O)NCC2OCCc3ccccc32)cc1 (centres undefined)
inactive: [1] -0.4% | [2] -0.3% | [3] -8.6%

COc1cc2nc(N3CCN(C(=O)C4COc5ccccc5O4)CC3)nc(N)c2cc1OC (centres undefined)
inactive: [1] -0.3% | [2] 0% | [3] -2.9%

O=C(Nc1ccc(F)c([N+](=O)[O-])c1)c1ccc2c(c1)OCCO2
inactive: [1] -3.7% | [2] -2.7% | [3] -7.5%

CC(=O)NC(Cc1ccccc1)C(=O)OCC(=O)c1ccccc1 (centres undefined)
inactive: [1] -2.6% | [2] -1.5% | [3] -3.3%

CNc1c2c(nn1C)CCCC2
inactive: [1] 0.6% | [2] -1.3% | [3] -3.5%

COc1ccc(CCNC(=S)NC(=O)/C=C/c2ccc(C)cc2)cc1OC
inactive: [1] 0.1% | [2] -1.3% | [3] -7.3%

CC(=O)N1c2ccccc2C(C)=CC1(C)C
inactive: [1] 2.3% | [2] -0.7% | [3] -8.5%

CC(=O)Nc1ccc2[nH]c(C)c(CC=C(Cl)Cl)c(=O)c2c1
inactive: [1] -0.7% | [2] -1.7% | [3] -4.2%

COc1cc(C(=O)Nc2ccc(N(C)C)cc2)c([N+](=O)[O-])cc1OC
inactive: [1] -2.4% | [2] -0.2% | [3] -19.3%

Cn1c(=O)[nH]c(=O)c2c1nc(Br)n2CCCO
inactive: [1] 2.3% | [2] 0.7% | [3] -5.7%

CCc1cc(=O)oc2cc(OCc3nn[nH]n3)ccc12
inactive: [1] -0.5% | [2] -1.3% | [3] 1.9%
